High-throughput results (PubChem)
IMPase Li inh = IMPase inhibition in cells with lithium potentiation | CHO-M1 cells, IP1 TR-FRET (IP-One), carbachol + lithium | Potency, µM (top dose mostly 59.4 µM), for the others: at the top dose activity, negative = IMPase inhibition, hits mostly inhibitors | actives 0.35% (n = 210,000);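 note: IP1 builds up when IMPase is blocked and the TR-FRET signal falls; potency is the fitted concentration of half-maximal effect; plate controls were basal vehicle for no effect and high inhibitor control for full effect; nearly all actives have a fitted effect of over 50% in size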
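Steps: plate 2000 CHO-M1 cells per well and culture 16–30 h; add compound and lithium; incubate 30 min, 37C; add d2-IP1 tracer and Eu cryptate anti-IP1 antibody in lysis buffer; read after 10 min at room temperature.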
ERK EGF block = EGF-driven ERK pathway inhibition. HEK293-V1b, EGF-stimulated phospho-ERK AlphaScreen. actives 0.41% (n = 130,000). Potency, µM (series often up to 11.5 µM), without a hit: at the top dose activity change, negative = inhibition, hits mostly inhibitors;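 note: potency is the fitted concentration of half-maximal effect; plate controls were stimulated vehicle wells for no effect and unstimulated vehicle basal for full effect; nearly all actives have a fitted effect of over 55% in size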
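Cell line HEK293 (stable V1b), low serum overnight. Pretreatment: compound 30 min, 37C. EGF 25 nM, 5 min. Detection: SureFire AlphaScreen, 5 h RT. AC50 via standard Hill equation.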
NPSR antagonist = antagonists of human neuropeptide S receptor cAMP signaling | Q6W5P4 | CHO-NPSR cells, cAMP TR-FRET, antagonist mode | Potency, µM (highest dose often 38.3 µM), for the others: at the top dose activity change, negative = inhibition, usual class: inhibitors | actives 1% (n = 220,000) | AID 1461; note: potency is the fitted concentration of half-maximal effect; % is set by controls: 0 for no effect and ±100 for the full control effect; nearly all actives have a fitted effect of over 50% in size
pERK EGF inh = confirmation of ERK pathway inhibitors under EGF stimulation; HEK293 EGF-stimulated ERK phosphorylation, AlphaScreen; Potency, µM (doses to about 57.5 µM), without a hit: at the highest dose activity change, negative = inhibition, usual class: inhibitors; shares compounds with ERK EGF block; actives 60% (n = 60)
c-Raf inh = ERK pathway inhibitors follow-up: human c-Raf kinase inhibition. shares compounds with ERK EGF block. c-Raf kinase inhibition, homogeneous biochemical assay. activity change, negative = inhibition, % at 76.9 µM. 70 tested, under 10 active
Target sequence (P04049 whole entry, looked up): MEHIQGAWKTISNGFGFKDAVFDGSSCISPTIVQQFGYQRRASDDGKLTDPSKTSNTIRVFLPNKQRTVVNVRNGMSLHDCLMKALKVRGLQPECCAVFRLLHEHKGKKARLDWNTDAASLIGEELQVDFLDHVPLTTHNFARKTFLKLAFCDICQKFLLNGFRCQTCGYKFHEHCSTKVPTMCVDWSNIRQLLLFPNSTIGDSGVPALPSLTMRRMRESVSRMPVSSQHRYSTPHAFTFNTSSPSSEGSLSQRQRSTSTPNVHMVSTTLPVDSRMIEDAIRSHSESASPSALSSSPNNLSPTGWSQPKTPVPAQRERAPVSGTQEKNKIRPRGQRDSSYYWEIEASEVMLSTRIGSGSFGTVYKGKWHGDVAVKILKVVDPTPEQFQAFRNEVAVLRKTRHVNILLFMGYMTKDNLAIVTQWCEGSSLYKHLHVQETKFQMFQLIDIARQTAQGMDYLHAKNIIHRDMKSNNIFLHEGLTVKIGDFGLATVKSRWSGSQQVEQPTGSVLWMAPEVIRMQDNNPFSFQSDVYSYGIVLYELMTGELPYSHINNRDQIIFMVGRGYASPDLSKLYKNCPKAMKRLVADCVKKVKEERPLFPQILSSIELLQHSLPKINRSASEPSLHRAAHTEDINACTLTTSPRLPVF
MEK inh = MEK1 (human) kinase inhibition. shares compounds with ERK EGF block. homogeneous MEK kinase activity assay, ERK pathway. Potency, µM (titrated, usually from 76.9 µM), for the others: at the top dose activity change, negative = inhibition, usual class: inhibitors. 70 tested, under 10 active
Starred values were filed as active, the others as inactive; ? = inconclusive; . = no result shown; [ ] = another dose, or the depositor's remark. Shown is part of a subset that was picked to be rich in hits. Calls come from the whole dose curve; as a rule, active = well fitted curve in the direction sought with a large enough effect; inconclusive = small, poorly fitted or top-dose-only effect, or another doubt; inactive = no such curve, though single readings can be large; an effect the other way counts as inactive or inconclusive.

SMILES | IMPase Li inh | ERK EGF block | NPSR antagonist | others
CC[n+]1c(/C=C2\Sc3ccccc3N2C)ccc2cccc(C)c21 | ? | ? | 10µM*
C[Si](C)(c1ccc(C(=O)O)cc1)c1ccc(C(=O)O)cc1 | -1.0% | . | .
O=C(Oc1c(CN2CCOCC2)cc(Cl)c2cccnc12)c1cccs1 | 27.6% | 6.0% | ?
c1ccc(-n2ncc3c(NCCN4CCOCC4)ncnc32)cc1 | -2.2%[38.3 µM] | . | 8.9%[46.1 µM]
COc1ccc(N2C(=O)c3ccccc3NC2c2ccc(OC)c(COc3ccccn3)c2)cc1 (stereo not drawn) | 5.3% | 6.2% | -3.1%[46.1 µM]
CCCSc1cc(NCCOC(=O)CCC)c([N+](=O)[O-])c2nonc12 | -1.8% | -1.8% | -12.5%[46.1 µM]
OCC#CCSc1nnc(-c2ccc(Br)cc2)o1 | -9.9%[38.3 µM] | . | 2.2%[46.1 µM]
CC/C(=C(\c1ccccc1)c1ccc(OCCN(C)C)cc1)c1ccc(O)cc1 | -1.7% | . | .
Cc1ccc(S(=O)(=O)ON=C2CCN(S(=O)(=O)c3ccccc3)CC2)cc1 | -8.1%[38.3 µM] | . | -7.8%[46.1 µM]
CCC(Cl)CC(Cl)C(Cl)C(Cl)C(Cl)C(C)Cl (stereo not drawn) | 8.3% | . | .
CCc1nnc(NC(=O)CSc2ccc(-c3ccc(F)cc3)nn2)s1 | -10.1% | 5.3% | -8.6%
c1ccc(Nc2ncnc3sc4c(c23)CCC4)cc1 | 10.1%[38.3 µM] | . | -18.8%[46.1 µM] | pERK EGF inh=10µM*;c-Raf inh=-31.6;MEK inh=17.7%
COc1ccc(C(=O)CSc2[nH]c(=O)cc(C(F)(F)F)c2C#N)cc1 | . | 8.5%[57.5 µM] | 39.7%
N/N=C1/c2ccccc2N[C@H]1OC(=O)Nc1ccccc1 | 17.9% | . | .
COc1ccc(C(=O)c2ccc(Cl)c([N+](=O)[O-])c2)cc1 | 8.9% | 8.91µM* | 13.9% | pERK EGF inh=15.8µM*;c-Raf inh=?;MEK inh=-7.9%
CC1(C)OC(=O)C(=Cc2ccc(-c3ccc(Cl)c(C(=O)O)c3)o2)C(=O)O1 | -8.2% | -5.3% | -7.8%
Cn1cc(/C=C2\SC(=O)N(c3ccc(O)cc3)C2=O)c2ccccc21 | . | 35.5µM* | -28.7%
NC(=S)c1cc2ccc(O)cc2oc1=O | 3.16µM* | . | 5.01µM*
COc1ccc(C(=O)/C=C/c2ccc(N3CCCCC3)c([N+](=O)[O-])c2)c(OC)c1 | -3.4% | ? | -44.7%
c1csc(CNc2ncnc3ccc(-c4ccc5c(c4)OCO5)cc23)c1 | 5.5% | ? | .
CCN(CC)c1ccc(/C=N/Nc2nc3ccccc3[nH]2)cc1 | 2.6% | 6.6% | 5.01µM*
C=CCn1c(SCc2ccccc2)nc2scc(-c3ccc(C)o3)c2c1=O | -4.1%[38.3 µM] | . | 0.0%[46.1 µM]
Cc1ccc(-c2cc(C(=O)NN3CCOCC3)c3cc(Br)ccc3n2)o1 | -12.3% | -18.9% | -17.5%
OC[C@@H]1CCC[C@H](n2cnc3c(=S)nc[nH]c32)O1 | -2.8% | . | .
C#C[C@]1(OC(C)=O)CCC2C3CCC4=CC(=O)CCC4C3CC[C@]21C (stereo partly drawn) | 16.5% | -7.6% | .
SMILES | IMPase Li inh | ERK EGF block | NPSR antagonist | others
O=C1CN(/N=C\c2ccc([N+](=O)[O-])o2)C(=O)N1 | 4.2% | 2.9%[25.7 µM] | .
C=CCOC(=O)NC(c1ccc(F)c(F)c1)C(C(=O)CCl)C(=O)OC (stereo not drawn) | 17.8% | -9.2% | .
Brc1ccc(-c2nn3c(-c4ccncc4)nnc3s2)o1 | . | . | -6.0%[46.1 µM]
O=C(Nc1ccc(C(=O)N2CCOCC2)cc1)c1cc(-c2cccnc2)nc2ccc(Br)cc12 | 9.9% | 1.5% | -30.3%
Fc1ccc(Nc2ncnc3sc4c(c23)CCC4)cc1F | 19.8% | 2.51µM* | -5.2%[46.1 µM] | pERK EGF inh=8.91µM*;c-Raf inh=?;MEK inh=?
c1ccc(Nc2ncnc3ccc(-c4ccc5c(c4)OCO5)cc23)cc1 | 3.7% | 2.82µM* | .
CCSc1nc2cc(C(=O)OC)ccc2c(=O)n1CC | 6.7% | -4.2% | -8.9%[46.1 µM]
CC(C)c1cc(C(N)=O)c(NC(=O)c2cccc(COc3ccc(Cl)cc3)c2)s1 | 47.0%[38.3 µM] | . | 10µM*
COc1cc2ncnc(NCc3cccs3)c2cc1OC | 17.5% | 2.51µM* | 10.6%
Nc1nccc(-c2cccs2)n1 | -12.0% | -1.5% | 26.4%
O=C(Nc1ccccc1)N1CCCc2ccccc21 | 6.4% | 0.9% | -3.4%[46.1 µM]
COc1ccc(-n2c(=O)c(CCc3ccccc3)nc3cnc(OC)nc32)cc1 | 5.4% | . | .
Fc1ccc(Nc2ncnc3sc4c(c23)CCC4)cc1 | 28.9%[38.3 µM] | . | -23.3%[46.1 µM] | pERK EGF inh=10µM*;c-Raf inh=?;MEK inh=-7.2%
O=C(O)c1cccc(N/N=C/C2=C(Cl)c3cc(Cl)ccc3SC2)c1 | 9.2% | 3.6% | -4.4%
CCOC(=O)c1sc2nc(CC(=O)OC)nc(N3CCN(c4ccc(OC)cc4)CC3)c2c1C | 61.6%[38.3 µM] | . | 31.6µM*
Cn1cc(/C=C2\SC(=O)N(c3ccccc3)C2=O)c2ccccc21 | 5.5% | 12.9% | 12.7%
O=[N+]([O-])c1ccccc1/C=C\C=N\N1CCN(c2ccccc2)CC1 | 14.9% | ? | -25.6%
Cc1ccc(-c2nc(NCc3ccco3)c3ccccc3n2)cc1 | 6.2% | -4.9% | -26.4%
CCCCN1C(=O)c2ccc(C(=O)Nc3ccc(C)c(S(=O)(=O)N(C)C)c3)cc2C1=O | 12.4% | 25.1µM* | -35.5%
O=C(Nc1ccccn1)c1cc(-c2cccnc2)nc2ccc(Br)cc12 | 11.2µM* | -2.6% | ?
C[C@@H](C(=O)NCc1cccc2ccccc12)[C@H]1C[C@]1(C)[C@H](NC(=O)OCc1ccccc1)c1ccccc1 | 1.8% | 1.6% | .
Cc1sc2ncnc(Nc3ccccc3)c2c1C | 10.3%[38.3 µM] | . | -2.2%[46.1 µM] | pERK EGF inh=?;c-Raf inh=-12.0;MEK inh=-0.6%
CCOC(=O)N1CCc2c(sc(NC(=O)CN3CCOCC3)c2C(=O)Nc2ccccc2)C1 | 9.8% | 35.5µM* | -18.7%
O=C1C(NS(=O)(=O)c2cccs2)=C(N2CCN(c3cccc(Cl)c3)CC2)C(=O)c2ccccc21 | 40.6%[38.3 µM] | . | -14.0%[46.1 µM]
O=C(CCNC(=O)c1ccccc1Cl)Nc1cc(C(F)(F)F)ccc1Cl | -9.9% | 0.2% | -2.7%
SMILES | IMPase Li inh | ERK EGF block | NPSR antagonist | others
CCN(Cc1ccccc1)c1ccc(N=Nc2nn(C)c(C)c2[N+](=O)[O-])cc1 | 6.5% | 20µM* | -16.9%
OCCN1CCN(c2nc(NCc3ccco3)c3ccccc3n2)CC1 | 5.3% | 1.7% | 23.1%[46.1 µM]
O=C(Nc1nnc(-c2ccccc2F)s1)Nc1ccccc1F | 10µM* | 6.4% | -16.0%
COc1cccc([C@@H]2Oc3ccc(Br)cc3C(=O)[C@H]2OC(=O)N[C@H]2CCCc3ccccc32)c1 | 8.2% | 4.5% | .
C[N+](C)([O-])Cc1cc(-c2ccccc2)ccc1O | -9.4% | . | .
CC(=O)c1cc(C)oc1C | -7.7% | . | .
CN(CCc1ccc(Cl)c(Cl)c1)CC(O)COc1ccc(NS(C)(=O)=O)cc1 (stereo not drawn) | 2.4% | . | .
CCCN1C(=O)/C(=C2/C=Cc3ccccc3N2CC)SC1=S | 13.9% | 5.62µM* | -56.7% | pERK EGF inh=10µM*;c-Raf inh=-8.3;MEK inh=-2.1%
Cc1c(/C=N/Nc2nc3ccccc3[nH]2)c2ccccc2n1C | . | 4.2%[57.5 µM] | ?
